About 1,300 (0.41%) of roughly 320,000 compounds were called active. This excerpt belongs to a sample that is enriched for actives. A number with no mark means an inactive call.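 The calls were made as follows: active = percent inhibition above the average of all tested compounds plus 3 SD, set per screening campaign (cut at about 16% in these data); inactive = the rest.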
What follows are compounds tested against Insulin-degrading enzyme (Homo sapiens) (UniProt P14735) (assay: cellular IDE Abeta-cleavage inhibition – fluorescence polarization, HEK cells, FAbetaB substrate, primary screen (AID 434962;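 also: IDE supplied by intact live HEK cells; FP after avidin binding of uncleaved biotin substrate so inhibition keeps polarization high; 0% = DMSO wells and 100% = 60 µM reference IDE inhibitor Ii1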)). Conditions: at 5.59 µM, stronger effect = higher value.
Sequence of Insulin-degrading enzyme (Homo sapiens) (P14735 whole entry, looked up): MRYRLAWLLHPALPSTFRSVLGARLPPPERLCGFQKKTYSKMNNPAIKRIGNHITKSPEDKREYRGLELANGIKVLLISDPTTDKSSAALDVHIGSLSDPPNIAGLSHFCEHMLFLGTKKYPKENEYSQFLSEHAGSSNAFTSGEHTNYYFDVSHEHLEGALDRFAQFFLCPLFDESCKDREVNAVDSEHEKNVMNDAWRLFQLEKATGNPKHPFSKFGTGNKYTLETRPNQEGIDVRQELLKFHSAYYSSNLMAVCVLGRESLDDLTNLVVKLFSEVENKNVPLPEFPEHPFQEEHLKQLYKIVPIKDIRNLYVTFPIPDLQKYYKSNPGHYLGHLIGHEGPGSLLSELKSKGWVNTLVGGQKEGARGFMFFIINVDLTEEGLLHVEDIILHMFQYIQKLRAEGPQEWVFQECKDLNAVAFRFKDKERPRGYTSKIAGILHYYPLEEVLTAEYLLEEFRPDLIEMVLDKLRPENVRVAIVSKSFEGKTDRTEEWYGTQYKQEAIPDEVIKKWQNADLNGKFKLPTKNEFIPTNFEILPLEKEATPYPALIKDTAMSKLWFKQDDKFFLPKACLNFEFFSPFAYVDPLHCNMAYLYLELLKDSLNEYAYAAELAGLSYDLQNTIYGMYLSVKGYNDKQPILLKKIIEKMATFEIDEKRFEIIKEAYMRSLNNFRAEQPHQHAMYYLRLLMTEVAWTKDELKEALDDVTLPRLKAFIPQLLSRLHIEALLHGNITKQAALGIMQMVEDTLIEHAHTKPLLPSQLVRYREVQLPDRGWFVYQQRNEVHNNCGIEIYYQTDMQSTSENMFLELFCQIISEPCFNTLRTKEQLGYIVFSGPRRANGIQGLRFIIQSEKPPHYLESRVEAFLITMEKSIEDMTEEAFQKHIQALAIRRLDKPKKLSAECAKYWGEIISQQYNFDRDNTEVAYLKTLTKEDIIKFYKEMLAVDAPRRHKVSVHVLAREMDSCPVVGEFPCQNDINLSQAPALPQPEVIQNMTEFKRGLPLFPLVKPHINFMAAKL
CCOC(=O)C(CC)/C(C)=N\NC(=O)c1cccc(C)c1 (stereo not drawn) gave an inhibition of -1%.
In the case of CC(C)NC(=O)CSc1nnc(COc2ccccc2Cl)o1, the inhibition is reported as -2.04%.
For CN(C)c1ccc(/C=C2\NC(=S)N(Cc3ccccc3)C2=O)cc1, the inhibition was 99.8% (active).
With CC(C(=O)c1ccc(-c2ccccc2)cc1)[n+]1cccc(Br)c1 (stereo not drawn) the inhibition was 23.5% (active).
Cc1cc(C(C)(C)C)oc1C(=O)N(CC(=O)NC1CCCC1)Cc1ccc(Cl)cc1 was tested, and the inhibition was 6.17%.
Work on CN(C)c1ccc(C=C2C(=O)OC3(CCCC3)OC2=O)cc1 yielded an inhibition of 0.68%.
Work on CN(C)Cc1ccc(F)cc1Sc1cc(Cl)ccc1Cl yielded an inhibition of 7.05%.
CC(NC(=O)C(C)(C)C)C(c1cccs1)N1CCN(Cc2ccccc2)CC1 (stereo not drawn) showed an inhibition of -2.35%.
CCOc1ccccc1Nc1nnc(SCC(=O)Nc2cc(C)on2)s1 showed an inhibition of 3.25%.
In the case of CCOc1ccccc1Nc1ccc2nonc2c1[N+](=O)[O-], the inhibition is reported as -3.97%.
With CCn1c(O)c(N=NC2=NC(=O)CS2)c2cc(C)ccc21 the inhibition was 5.14%.
In the case of CCOc1cc(/C=C2/C(=N)N3OC(C)=CC3=NC2=O)ccc1OC, the inhibition is reported as 0.06%.
CCOC(=O)CNc1nc(Cl)nc(Nc2ccc(OC)cc2OC)n1 was tested, and the inhibition was -1.6%.
O=C(CN1C(=O)NC2(CCCCC2)C1=O)NCCc1c[nH]c2ccccc12 showed an inhibition of 1.64%.
In the case of O=S1(=O)CC(NCc2ccccc2)C(Nc2ccc(Cl)cc2)C1 (stereo not drawn), the inhibition is reported as 0.58%.
Work on CCOc1ccc(C2=CC(c3ccccc3)n3ncnc3N2)cc1 (stereo not drawn) yielded an inhibition of 7.53%.
COc1cc(/C=C2/SC(=S)N(Cc3ccccc3)C2=O)cc(OC)c1O was tested, and the inhibition was 68.4% (active).
For O=C(/C=C/c1ccc(OCc2c(F)cccc2Cl)cc1)N1CCOCC1, the inhibition was 21.1% (active).
COc1ccc(-c2[nH]ncc2/C=N/NC(=O)c2cc(Br)ccc2O)c(OC)c1 was tested, and the inhibition was 1.62%.
O=C(Nc1ccnn1C1CCN(C/C=C/c2ccc(F)cc2)CC1)C1CCCC1 gave an inhibition of -2.53%.
With CC1=CC2=NC(=O)/C(=C/c3coc4ccccc4c3=O)C(=N)N2O1 the inhibition was 62.1% (active).
Cc1cc2c(cc1S(=O)(=O)NCc1ccc(Cl)cc1)OCC(=O)N2 was tested, and the inhibition was 5.28%.
With O=C(Oc1ccc(Br)cc1)c1cccnc1 the inhibition was 1.44%.
For C/C(=C/c1ccccc1)C(=O)N1CCN(c2ccccc2)CC1, the inhibition was -2.17%.
With CN(C(=O)COC(=O)c1cc(-c2ccco2)nc2ccccc12)C1CCS(=O)(=O)C1 (stereo not drawn) the inhibition was -3.18%.
With CCCN(CCC)S(=O)(=O)c1ccc(C(=O)N2CC3CCC(CC3)C2)cc1 the inhibition was -1.85%.
With Cc1cccc(-n2c(Cc3cc(=O)[nH]c(=O)[nH]3)nnc2SC(C)C)c1 the inhibition was 6.03%.
CC(C)OCCCNc1ncnc2c1[nH]c1ccc(F)cc12 was tested, and the inhibition was 27.3% (active).
With Cc1ccc2c(c1)c1ncnc(N3CCc4ccccc4C3)c1n2C the inhibition was 39.7% (active).
Cc1c(C)c2ccc(OCC(=O)N3CCC(C(=O)O)CC3)c(C)c2oc1=O was tested, and the inhibition was 9.3%.
Cc1ccc(-c2cc(C(=O)N3CCc4ccccc4C3)no2)cc1 gave an inhibition of -0.51%.
Work on COc1ccccc1N(C)S(=O)(=O)c1ccc(C(=O)NC2CCCCCC2)cc1 yielded an inhibition of -1.04%.
O=C(NCCc1c[nH]c2ccccc12)C1CCN(Cc2ccc(Br)cc2)CC1 showed an inhibition of -4.77%.
Work on Cc1ccnc(N2CCCC(C(=O)NC3CC3)C2)n1 (stereo not drawn) yielded an inhibition of 1.69%.
Compound O=C(CNC(=O)c1ccco1)NNC(=O)c1ccc(Br)cc1 has an inhibition of 2.95%.
Cc1ccc(Cn2cc(C(=O)NN)c(=O)c3ccc(F)cc32)cc1 showed an inhibition of 0.01%.
Work on O=C(NNC(=O)c1ccc(-c2ccccc2)cc1)Nc1ccccc1 yielded an inhibition of 2.17%.
With N#C/C(=C\c1ccc(-c2cccc([N+](=O)[O-])c2)o1)C(=O)NCCN1CCOCC1 the inhibition was -0.08%.
For Cn1c2ccccc2c2cc(/C=C(\NC(=O)c3ccccc3)C(=O)NCC(=O)O)ccc21, the inhibition was 32.5% (active).
Work on COC1=C/C(=C/c2c(N)n3nc(CC(=O)N4CCOCC4)sc3nc2=O)C=CC1=O yielded an inhibition of 12.1%.
Compound O=C1N/C(=C/c2cccs2)C(=O)N1Cc1ccc(F)cc1 has an inhibition of -2.86%.
O=C(Nc1ccc(Sc2ccc(Br)cc2)cc1)c1ccco1 was tested, and the inhibition was 17.8% (active).
With CCN1/C(=C/c2ccc3ccc(C)cc3[n+]2CC)Sc2ccccc21 the inhibition was 31.9% (active).
Compound Cc1cc(OCCCC(=O)NCCN2C(=O)S/C(=C\c3cccnc3)C2=O)ccc1Cl has an inhibition of 3.84%.
For O=C(CN1C(=O)C2C3CCC(C3)C2C1=O)Oc1ccc2ccccc2c1 (stereo not drawn), the inhibition was -0.24%.
CCn1c(C)c(C)c2cc(C(=O)N3CCN(c4cccc(C)c4C)CC3)ccc21 was tested, and the inhibition was -0.11%.
O=[N+]([O-])c1c(NCCO)cc(Sc2nc3ccccc3s2)c2nonc12 was tested, and the inhibition was 21.8% (active).
CCN(CCCNC(=O)c1ccc2c(c1)NC(=O)CN2C)c1cccc(C)c1 showed an inhibition of 2.85%.
CCCc1cc(=O)oc2c(C)c(OCC(=O)N3CCC(C(=O)O)CC3)ccc12 showed an inhibition of 0.15%.
COc1ccccc1-c1n[nH]c2c1[C@H](C)CC[C@H]2C(C)C gave an inhibition of 0.94%.
COc1ccccc1N(C)C(=O)c1cc(S(=O)(=O)N2CCc3ccccc32)cn1C gave an inhibition of -0.28%.
CN(C)CCCNC(=O)/C=C/c1ccc(OCc2c(F)cccc2Cl)cc1 was tested, and the inhibition was 5.4%.
With CCC(=C/c1sc2ccc3ccccc3c2[n+]1C)/C=C1\Sc2ccc3ccccc3c2N1C the inhibition was 50.5% (active).
Brc1ccc(C2=CC(c3ccco3)n3ncnc3N2)cc1 (stereo not drawn) showed an inhibition of 5.82%.
In the case of CCOC(=O)N1CCN(C(=O)CSc2nc(=O)n3cccc(C)c3n2)CC1, the inhibition is reported as -1%.
With CC1C=CCC2C(=O)N(c3cccc(C(=O)N4CCCCCC4)c3)C(=O)C12 (stereo not drawn) the inhibition was -1.29%.
Compound COc1cccc(CNC(=O)Cn2c(=O)oc3cc(S(=O)(=O)N4CCCCC4)ccc32)c1 has an inhibition of 4.33%.
In the case of CN1C(C)(C)CC(NC(=O)CCC(=O)NC2CC(C)(C)N(C)C(C)(C)C2)CC1(C)C, the inhibition is reported as 0.6%.

Source: PubChem BioAssay AID434962 (The Scripps Research Institute Molecular Screening Center, 2010)
